# Laboratory results from PubChem BioAssay.
# Calls of active or inactive are those of the source.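 The calls were made as follows, unless noted: active = mean z-score across replicates of 1.96 or higher in either the MELAS or the Rieske mutant cell line; inactive = the rest.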
# Key:
# [1] = viability loss with induced miR-34 in A549 – imaging, A549 dox-inducible miR-34, nuclei and caspase counts, primary screen (AID 1347080;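 active = compounds whose cell count with miR-34 switched on is under 0.7 times the count with it off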); settings: A549 miR-34 inducible, Hoechst nuclei count, 48 h
# [2] = MELAS cybrid and Rieske KO viability enhancers – cell-based, MELAS cybrids, Rieske KO mouse fibroblasts, CellTiter-Glo, primary screen (AID 1508586); settings: low glucose;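 also: z relative to plate mean and SD of compound and empty wells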
# [3] = stronger effect = lower value, cell number ratio, induced over uninduced
# [4] = measured here: relative caspase fold change +Dox/-Dox
# [5] = measured here: total cells with miR-34 induction, stronger effect = lower value
# [6] = measured here: total cells without miR-34 induction
# [7] = MELAS cybrid survival, CellTiter-Glo 48 h, stronger effect = higher value
# [8] = Rieske KO mouse fibroblast survival, CellTiter-Glo 72 h
# Also: test concentration not given here.
Compound,"fold change [1, 3]","fold change [1, 4]","cell count [1, 5]","cell count [1, 6]","z-score [2, 7]","z-score [2, 8]"
CCOC(=O)C(N)Cc1ccc(-c2cc(OC(c3ccc(Cl)cc3-n3ccc(C)n3)C(F)(F)F)nc(N)n2)cc1 (centres undefined),0.982 (inactive),0.783,8120,8260,0.073 (inactive),0.184
COC(=O)C1C(O)CC[C@H]2CN3CCc4c([nH]c5ccccc45)[C@@H]3C[C@H]12 (some centres undefined),0.892 (inactive),0.762,8840,9910,-0.303 (inactive),0.721
COc1ccc(-c2ccc3c(N4CCOCC4C)nc(N4CCOCC4C)nc3n2)cc1CO (centres undefined),0.853 (inactive),1.28,2360,2770,5.74 (active),-3.07
CC#C[C@@]1(O)CC[C@H]2[C@@H]3CCC4=CC(=O)CCC4=C3C(c3ccc(N(C)C)cc3)C[C@@]21C (some centres undefined),0.891 (inactive),1.53,6640,7460,-0.469 (inactive),0.644
CC1(C)S[C@@H]2C(NC(=O)C(N)c3ccc(O)cc3)C(=O)N2C1C(=O)O (some centres undefined),0.958 (inactive),0.664,9670,10100,-0.365 (inactive),0.721
CC1(C)S[C@H]2C(NC(=O)C(N)c3ccc(O)cc3)C(=O)N2C1C(=O)O (some centres undefined),1.01 (inactive),0.573,8190,8150,-0.00212 (inactive),-0.0136
CCCC(Nc1nc(-c2ccc(NC(=O)NCC)c(OC)c2)ncc1C)c1cccnc1 (centres undefined),1.06 (inactive),0.656,1450,1370,2.93 (active),-1.09
C[C@@]12CC[C@H]3c4ccc(O)cc4CC(CCCCCCCCCS(=O)CCCC(F)(F)C(F)(F)F)[C@H]3[C@@H]1CCC2O (some centres undefined),0.975 (inactive),0.957,4560,4680,-0.569 (inactive),0.522
CCC1OC(=O)C(C)C(OC2C[C@@](C)(OC)C(O)C(C)O2)C(C)C(OC2OC(C)CC(N(C)C)C2O)[C@](C)(O)CC(C)CN(C)C(C)C(O)[C@]1(C)O (some centres undefined),0.925 (inactive),0.82,8110,8770,-0.213 (inactive),0.708
CC1(C)SC2C(NC(=O)C(NC(=O)N3CCNC3=O)c3ccccc3)C(=O)N2C1C(=O)O (centres undefined),0.905 (inactive),1.06,8030,8880,-0.162 (inactive),-0.16
CC(C)C(=O)Oc1ccc(CO)cc1C(CCN(C(C)C)C(C)C)c1ccccc1 (centres undefined),0.941 (inactive),0.385,8240,8760,0.0306 (inactive),0.055
O=C(O)CCCN1CCC(OC(c2ccc(Cl)cc2)c2ccccn2)CC1 (centres undefined),0.967 (inactive),1.77,8100,8370,0.387 (inactive),-0.496
CCN(CC)CCN(Cc1ccc(-c2ccc(C(F)(F)F)cc2)cc1)C(=O)Cn1c(SCc2ccc(F)cc2)nc(=O)c2c1CCC2,0.577 (active),1.58,1110,1920,-0.397 (inactive),-1.15
CC(C)(Oc1ccc(Cl)cc1)C(=O)OCCOC(=O)c1cccnc1,0.919 (inactive),0.391,8570,9330,-0.212 (inactive),-0.266
CCC(=O)O[C@@]1(C(=O)CCl)[C@@H](C)C[C@H]2[C@@H]3CCC4=CC(=O)C=C[C@]4(C)[C@]3(F)[C@H](O)C[C@@]21C,0.838 (inactive),0.869,5560,6630,-0.516 (inactive),-0.656
C=C1CCC(O)CC1=CC=C1CCC[C@]2(C)C(C(C)CCCC(C)C)CC[C@@H]12 (some centres undefined),0.915 (inactive),0.845,8000,8740,-0.279 (inactive),-0.0631
O=C1NC(=O)C(=Cc2ccc(-c3ccc(F)cc3)o2)S1,0.882 (inactive),0.688,8240,9340,-0.386 (inactive),0.141
NC(Cc1c[nH]c2ccc(O)cc12)C(=O)O (centres undefined),0.876 (inactive),0.739,8790,10000,-0.256 (inactive),0.553
CC(C)(CO)c1cc2cc(NC(=O)C3(c4ccc5c(c4)OC(F)(F)O5)CC3)c(F)cc2n1CC(O)CO (centres undefined),0.912 (inactive),1.56,8420,9220,-0.252 (inactive),-0.139
CC(O)[C@H]1C(=O)N2C(C(=O)OCOC(=O)C(C)(C)C)=C(SC3CN(C4=NCCS4)C3)C(C)[C@@H]12 (some centres undefined),0.943 (inactive),0.543,8990,9530,-0.198 (inactive),-0.552
CCCC(=O)O[C@@]1(C(=O)COC(C)=O)CC[C@H]2[C@@H]3CC(F)C4=CC(=O)C=C[C@]4(C)[C@]3(F)C(O)C[C@@]21C (some centres undefined),0.767 (inactive),1.77,5160,6730,-0.0529 (inactive),-0.145
COc1c(C)c2c(c(O)c1CC=C(C)CCC(=O)OCCN1CCOCC1)C(=O)OC2,0.917 (inactive),1.06,1830,1990,0.827 (inactive),-0.579

Compound,"fold change [1, 3]","fold change [1, 4]","cell count [1, 5]","cell count [1, 6]","z-score [2, 7]","z-score [2, 8]"
Cc1ccc(NCCCc2ccccc2)c(N)c1,0.882 (inactive),0.496,7500,8510,-0.425 (inactive),0.263
O=C1CC(=O)c2c(Cl)c(Cl)c(Cl)c(Cl)c21,1.01 (inactive),0.472,8430,8350,-0.354 (inactive),-0.295
C=C1C[C@@]2(O)O[C@@]3(CC2C(C)C)C(C)CC[C@@H]13 (some centres undefined),0.988 (inactive),0.924,9960,10100,-0.407 (inactive),0.387
C=CCC1C=C(C)CC(C)CC(OC)C2O[C@@](O)(C(=O)C(=O)N3CCCC[C@H]3C(=O)OC(C(C)=CC3CCC(O)C(OC)C3)C(C)C(O)CC1=O)C(C)CC2OC (some centres undefined),0.917 (inactive),0.834,7870,8580,-0.545 (inactive),0.683
CC(C)(C)c1cc(C(=O)C(C#N)=NNc2cccc(Cl)c2)no1,0.873 (inactive),0.45,4320,4950,-0.557 (inactive),-3.22
Cc1ccc(C(=O)N(CCCN)C(c2nc3cc(Cl)ccc3c(=O)n2Cc2ccccc2)C(C)C)cc1 (centres undefined),0.993 (inactive),0.877,1340,1350,0.859 (inactive),-0.608
CCN1C(=CC(C)=O)Sc2ccc(OC)cc21,0.889 (inactive),0.354,6850,7700,0.342 (inactive),1.67
CCC(CC)(NC(=O)C(C)C)C(=O)NC(CCCN=C(N)N)C(=O)NC1(C(=O)NC(c2ccc(F)cc2)c2ccc(F)cc2)CCCC1 (centres undefined),0.936 (inactive),0.709,9110,9730,-0.415 (inactive),-0.654
CCC1OC(=O)C(C)C(OC2C[C@@](C)(OC)C(O)C(C)O2)C(C)C(OC2OC(C)CC(N(C)C)C2O)[C@@](C)(O)CC(C)C(=O)C(C)C(O)[C@]1(C)O (some centres undefined),0.879 (inactive),1.14,7750,8820,-0.0604 (inactive),0.782
NS(=O)(=O)c1ccc(NC(=O)Nc2ccc(F)cc2)cc1,0.971 (inactive),0.438,8130,8360,-0.152 (inactive),-0.0443
CC(NCc1ccc(OCc2cccc(F)c2)cc1)C(N)=O (centres undefined),0.935 (inactive),1.08,7820,8360,-0.428 (inactive),0.667
CCC(C)(C)c1ccc(CC(C)CN2CC(C)OC(C)C2)cc1 (centres undefined),0.944 (inactive),0.765,8210,8700,-0.433 (inactive),0.477
CC(C)C(N)C(=O)OCC(CO)OCN1C=NC2C(=O)NC(N)=NC21 (centres undefined),0.916 (inactive),0.625,8420,9190,-0.0737 (inactive),-0.153
COCC(NC(=O)c1cnc(C)s1)C(=O)NC(COC)C(=O)NC(Cc1ccccc1)C(=O)C1(C)CO1 (centres undefined),0.898 (inactive),1.09,714,796,0.992 (inactive),-0.399
COc1ccc(CC2c3cc(OC)c(OC)cc3CC[N@+]2(C)CCC(=O)OCCCCCOC(=O)CC[N@@+]2(C)CCc3cc(OC)c(OC)cc3C2Cc2ccc(OC)c(OC)c2)cc1OC (some centres undefined),0.844 (inactive),1.36,7940,9400,-0.391 (inactive),0.533
Cc1ccc(CNc2ncnc3ccc(-c4ccc(CO)o4)cc23)o1,0.916 (inactive),0.52,7510,8210,-0.414 (inactive),0.153
CC(=O)OCC(=O)[C@]12OC(C)(C)OC1C[C@H]1[C@@H]3CC(F)C4=CC(=O)C=C[C@]4(C)[C@]3(F)C(O)C[C@@]12C (some centres undefined),0.819 (inactive),1.14,5400,6590,-0.325 (inactive),-0.647
CCn1cc(NC(=S)Nc2cc(Cl)ccc2OC)c(C(N)=O)n1,0.929 (inactive),0.479,8480,9130,-0.357 (inactive),0.0626
CCC(C(C)O)n1ncn(-c2ccc(N3CCN(c4ccc(OCC5CO[C@@](Cn6cncn6)(c6ccc(F)cc6F)C5)cc4)CC3)cc2)c1=O (some centres undefined),1.04 (inactive),0.726,4300,4130,-0.325 (inactive),0.236
CNc1nc(-c2ccc3c(N)n[nH]c3c2)cc(N2CC(C(=O)NC3CCCCC3)CCC2C)n1 (centres undefined),0.8 (inactive),0.791,6100,7620,0.231 (inactive),-0.229
CN(C)C(=O)Nc1cccc(-c2ccc(N(C)C)cc2)c1,0.935 (inactive),0.582,7650,8180,-0.267 (inactive),-1.04
CC1(C)O[C@@H]2C[C@H]3[C@@H]4CCC5=CC(=O)C=C[C@]5(C)[C@@H]4C(O)C[C@]3(C)[C@@]2(C(=O)CO)O1 (some centres undefined),0.87 (inactive),1.16,5200,5970,-0.511 (inactive),-0.393
